# Several values for one entry are separate records, joined by “and”; a condition that tells them apart may be missing. Equal entries are not always repeated. Structures can show the parent of a compound that is named as a salt. ± gives the standard deviation of the averaged measurements.
# System: Listeria monocytogenes 10403S
# Test: growth inhibition relative to ceftriaxone-alone control; higher = stronger potentiation of ceftriaxone growth inhibition
# Conditions: 10 µM; ceftriaxone 1 ug/ml; 12 h
# 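Note: End-point A600 read in BHI broth at 37 °C with 2% DMSO, inhibition computed as (1 − OD with compound plus ceftriaxone ÷ OD with ceftriaxone only) × 100.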
row,SMILES,growth inhibition
1,Fc1ccc(-c2ncn(C3CCNCC3)c2-c2ccnc(Oc3ccc(F)c(F)c3)n2)cc1,10.7 ± 16%
2,NCc1ccc(-c2nc(-c3ccc(Cl)c(O)c3)c(-c3ccncc3)[nH]2)cc1,-9.88 ± 15%
3,COc1ccc(-c2nn3ncccc3c2-c2ccnc(Nc3ccc(F)c(F)c3)n2)cc1,-0.06 ± 1.5%
4,[O-][S+]1CCN(Cc2ccc(-c3ccc4ncnc(Nc5ccc(OCc6cccc(F)c6)c(Cl)c5)c4c3)o2)CC1,-4.71 ± 1.9%
5,CN1CCN(C(=O)c2ccc(NC(=O)Nc3ccc(N(C)c4ccnc(Nc5ccc(CS(C)(=O)=O)cc5)n4)cc3)cc2)CC1,-5.87 ± 3.3%
6,Nc1cccc(-c2cc3c(Oc4cccc(O)c4)ncnc3[nH]2)c1,-3.72 ± 8.2%
7,O=C1Nc2ccccc2C1=C1CCc2cc(O)ccc21,7.57 ± 3.2%
8,NS(=O)(=O)c1cccc(N/C=C2\C(=O)Nc3ccccc32)c1,-6.18 ± 1%
9,CCn1c(-c2nonc2N)nc2ccccc21,-9.18 ± 6.6%
10,COc1cccc(-n2ncc3c(N/N=C/c4ccc(F)cc4)ncnc32)c1,-3.41 ± 1%
11,Cc1ccc(Nc2nccc(N(C)c3ccc4c(C)n(C)nc4c3)n2)cc1S(N)(=O)=O [Pazopanib HCl],20.4 ± 13%
12,COc1cc2ncnc(Nc3ccc(F)c(Cl)c3)c2cc1OCCCN1CCOCC1 [Gefitinib (Iressa)],31 ± 21%
13,CN(C)Cc1cccc(N/C(=C2\C(=O)Nc3cc(C(N)=O)ccc32)c2ccccc2)c1,8.63 ± 3.3%
14,NC(=O)c1ccc(-c2nc(-c3ccccn3)c(-c3ccc4c(c3)OCO4)[nH]2)cc1,-0.443% and 16.4%
15,c1ccc(Oc2ccc(Nc3ncc(-c4ccccc4)o3)cc2)cc1,-0.487 ± 1.7%
16,Cc1[nH]c(/C=C2\C(=O)Nc3ccc(S(=O)(=O)Cc4c(Cl)cccc4Cl)cc32)c(C)c1C(=O)N1CCC[C@@H]1CN1CCCC1,78 ± 5.2%
17,COc1cccc(-n2ncc3c(N/N=C/c4ccc(S(C)(=O)=O)cc4)ncnc32)c1,-2.76 ± 9.3%
18,COc1ccc(-c2cc3c(C)nc(N)nc3n([C@H]3CC[C@H](OCCO)CC3)c2=O)cn1,12.2 ± 9.5%
19,S=C(NCc1ccc2c(c1)OCO2)N1CCN(c2ncnc3c2oc2ccccc23)CC1 [Amuvatinib (MP-470)],11.7 ± 22%

row,SMILES,growth inhibition
1,COc1cc2ncn(-c3cc(OCCc4ccccc4)c(C(N)=O)s3)c2cc1OC,-4.76 ± 1.4%
2,N#Cc1c(NC(=O)c2ccc(F)cc2)sc2c1CCCC2,1.2 ± 5.5%
3,COC(=O)Nc1nc2cc(Oc3ccc(NC(=O)Nc4ccccc4)cc3)ccc2[nH]1,8.77 ± 1.8%
4,COc1cc(Nc2ncc(-c3ccccc3)o2)cc(OC)c1,17 ± 3.9%
5,Cc1nnc(-c2cccc(-c3ccc(C(=O)NCC4CC4)cc3)c2)o1,3.5 ± 10%
6,c1ccc(-c2nc3n(c2-c2ccc4c(c2)OCO4)CCC3)nc1,-10.3 ± 17%
7,O=C1NC(=O)C(c2ccccc2Cl)=C1Nc1cccc(O)c1,-3.8 ± 3.6%
8,COC(=O)Nc1ccc(-c2nc(N3CCOCC3)c3cnn(C4CCN(C(=O)OC)CC4)c3n2)cc1,-59.1 ± 10%
9,NC(=O)c1cc(-c2ccncc2)cc(-c2ccccc2)c1N,2.14 ± 8.1%
10,COc1cc(OC)c(/C=C/S(=O)(=O)Cc2ccc(OC)c(NCC(=O)O)c2)c(OC)c1,4.69 ± 0.45%
11,O=c1cc(N2CCOCC2)oc2c(-c3cccc4c3sc3ccccc34)cccc12,26.2 ± 7%
12,NS(=O)(=O)c1ccc(-c2cc3ccncc3cc2OCc2ccccc2)cc1,-3.99 ± 6.9%
13,Oc1ccc(-c2nc(-c3ccc(F)cc3)c(-c3ccncc3)[nH]2)cc1,23.7 ± 32%
14,Cc1ccc(NC(=O)c2ccc(CN3CCN(C)CC3)cc2)cc1Nc1nc(-c2cccnc2)cs1 [Masitinib (AB1010)],36.7 ± 26%
15,CO[C@H]1C[C@@H]2CC[C@@H](C)[C@@](O)(O2)C(=O)C(=O)N2CCCC[C@H]2C(=O)O[C@H]([C@H](C)C[C@@H]2CC[C@@H](O)[C@H](OC)C2)CC(=O)[C@H](C)/C=C(\C)[C@@H](O)[C@@H](OC)C(=O)[C@H](C)C[C@H](C)/C=C/C=C/C=C/1C [Rapamycin (Sirolimus)],30.2 ± 26%
16,COC(=O)Nc1nc2ccc(Sc3ccc(NC(=O)Nc4cc(C(F)(F)F)ccc4F)cc3)cc2[nH]1,-12.7 ± 13%
17,CN1CCN(C2CCN(C(=O)Nc3cc(Oc4ccc(NC(=O)C5(C(=O)Nc6ccc(F)cc6)CC5)c(F)c4)ccn3)CC2)CC1 [Golvatinib (E7050)],48.7 ± 37%
18,CS(=O)(=O)CCNCc1nc(-c2ccc3ncnc(Nc4ccc(F)c(Cl)c4)c3c2)cs1,1.67 ± 6.4%
19,NS(=O)(=O)c1cccc(-c2ccc3c(NC(=O)C4CC4)n[nH]c3c2)c1,0.81 ± 3.7%
